Screening data as filed in PubChem.
A selection: hits, their analogues and other compounds. The true share with any hit is near 7.4%.
FLuc modulator: firefly luciferase modulation, counter-screen for miR-21 project. purified FLuc, Km substrates, luminescence inhibition. AID 588342. Potency, µM (titrated, usually from 57.5 µM), for inactives: at the highest dose activity change, negative = inhibition, most hits filed as inhibitors. 360,000 compounds, 6.9% hits. P08659;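 further: plate controls were vehicle for no effect and reference inhibitor for full effect; nearly all actives have a fitted effect of over 55% in size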
Target sequence (P08659 whole entry, looked up): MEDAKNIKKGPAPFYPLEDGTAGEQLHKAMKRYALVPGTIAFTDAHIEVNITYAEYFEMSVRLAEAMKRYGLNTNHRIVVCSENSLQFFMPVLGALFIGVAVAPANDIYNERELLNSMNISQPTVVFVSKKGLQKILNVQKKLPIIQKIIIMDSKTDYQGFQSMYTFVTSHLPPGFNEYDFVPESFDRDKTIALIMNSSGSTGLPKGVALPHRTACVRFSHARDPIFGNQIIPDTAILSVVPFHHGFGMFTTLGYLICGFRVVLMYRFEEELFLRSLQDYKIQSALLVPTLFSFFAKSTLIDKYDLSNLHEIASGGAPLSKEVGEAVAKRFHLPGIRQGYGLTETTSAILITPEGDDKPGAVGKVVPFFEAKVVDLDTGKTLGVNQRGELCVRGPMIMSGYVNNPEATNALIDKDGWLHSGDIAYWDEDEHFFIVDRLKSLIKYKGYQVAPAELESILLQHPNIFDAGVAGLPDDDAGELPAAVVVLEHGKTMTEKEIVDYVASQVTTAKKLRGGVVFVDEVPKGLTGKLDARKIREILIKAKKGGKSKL
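Purified P. pyralis luciferase, 10 nM final, with Km-level 10 uM D-luciferin and 10 uM ATP in 50 mM Tris acetate pH 7.5, 10 mM Mg acetate, 0.01% Tween-20, 0.05% BSA; 6-point qHTS titration about 60 µM downward; luminescence read.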
ELG1 genotoxic: inducers of genotoxicity in HEK293T ELG1-luciferase cells | 330,000 compounds, 1.3% hits | Potency, µM (top dose mostly 46 µM), without a hit: at the highest dose activity change, positive = activation, hits mostly activators | AID 504466 | HEK293T ELG1-luciferase reporter, luminescence, 16 h; further: % of control where 0% means no effect; nearly all actives have a fitted effect of over 60% in size
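Step 1: seed 2,000 HEK293T ELG1-luciferase cells per well. Step 2: add compound or DMSO, incubate 16 hr at 37 °C. Step 3: ONE-Glo, 30 min at room temperature, read luminescence.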
NPC1 prom act: activates the NPC1 promoter. 320,000 compounds, 2.4% hits. Huh7 NPC1 promoter luciferase reporter, 24 h. Potency, µM (highest dose often 9.22 µM), for inactives: at the highest dose activation, most hits filed as activators; further: % of control where 0% means no effect; nearly all actives have a fitted effect of over 60% in size
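Cells: Huh7 expressing luciferase under the NPC1 promoter, 1500/well. Seeded 2 h, compound added, incubated 24 h at 37 °C. Luciferase reagent, 10 min ambient, then luminescence.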
SMN2 splice enh: increases expression of the SMN2 splice variant | 210,000 compounds, 2.8% hits | HEK293 SMN2-luciferase splicing reporter, luminescence, 30-36 h | Potency, µM (titrated, usually from 46.1 µM), without a hit: at the top dose activity change, positive = activation, hits mostly activators | AID 1458; further: % of control where 0% means no effect; nearly all actives have a fitted effect of over 55% in size
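HEK293 cells carry an SMN2 […]–luciferase reporter in which exon 7 inclusion puts luciferase in frame. Cells were plated 10-12 h before compound addition, then incubated 30-36 h at 37C. ONE-Glo luminescence was read; sodium butyrate at 4.5 mM final served as control.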
Rab9 promoter act: Rab9 promoter activation | Huh7 Rab9 promoter-luciferase reporter, luminescence, 24 h | Potency, µM (series often up to 9.22 µM), for inactives: at the top dose activation, negative = inhibition, actives largely listed as activators | 320,000 compounds, 2.8% hits; further: % of control where 0% means no effect; nearly all actives have a fitted effect of over 60% in size
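Cells were plated at 1500 per well in reduced-serum medium with 10% FBS and left 2 h. Compound in DMSO was then added for 24 h at 37 °C. Reporter signal was read by luminescence after 10 min with luciferase detection reagent.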
* marks the source's active call; other numbers are inactive results; ? = inconclusive; · = no result given; [ ] = dose if it differs, or a comment. The call rests on the fitted dose curve; in most records, active means well fitted curve in the direction sought with a large enough effect; inconclusive means small, poorly fitted or top-dose-only effect, or another doubt; inactive means no such curve, though single readings can be large; an effect the other way counts as inactive or inconclusive. Potency means the concentration at half of the fitted maximal effect.

SMILES | FLuc modulator | ELG1 genotoxic | NPC1 prom act | SMN2 splice enh | Rab9 promoter act
CCC(=O)N1CCc2cc(CNS(=O)(=O)c3ccc(NC(=O)CC(C)C)cc3)ccc21 | -1.6% | · | · | · | ·
COC(=O)C1=C(CSc2nnnn2C)NC(=O)NC1c1cc(C)ccc1C (stereo not drawn) | 3.2% | -0.8% | -3.7% | 25.1µM* | 0.1%
Clc1ccc(-n2ncc3c(NCC4CCCO4)ncnc32)cc1 (stereo not drawn) | 1.69µM* | ? | 0.631µM* | 5.01µM* | 0.447µM*
O=C(N/N=C/C(Br)=C/c1ccccc1)c1ccccc1[N+](=O)[O-] | ? | 3.4% | -3.2% | · | -0.3%
COc1cccc(Sc2nc(-c3ccccc3)ncc2S(C)(=O)=O)c1 | 16.9µM* | 1.0% | -4.0% | · | -2.3%
COc1cccc(N2CCN(Cc3cc(=O)oc4cc(C)ccc34)CC2)c1 | 4.8% | · | · | -4.3% | ·
COc1ccc2c(c1)CCc1c(C(=O)N3CCOCC3)noc1-2 | 10.7µM* | 11.6µM* | 3.98µM* | 12.6µM* | 3.16µM*
O=C(NC1CCCCCC1)C(=O)NC1CCCC1 | ? | 18.5% | ? | 12.6µM* | 2.24µM*
O=c1cc(-c2ccccc2)nc2cc(-c3ccc(F)cc3)[nH]n12 | ? | · | · | 10.3% | ·
COc1ccc2c(c1O)C(=O)c1ccccc1C2=O | ? | 13.5% | ? | · | ?
C/C(=N\Nc1nc2ccccc2s1)c1ccc2c(c1)OCO2 | 9.53µM* | ? | 27.0% | 17.8µM* | ?
O=C(NCCCNc1ccc(C(F)(F)F)cc1[N+](=O)[O-])c1cc(F)c(F)cc1Cl | -7.5% | -4.4% | -2.7% | -29.4% | -7.7%
CCOC(=O)c1[nH]c(C)c(CCC(=O)Nc2cc(Cl)ccc2C)c1C | -6.5% | · | · | · | ·
Cc1cccc(NC(=O)CN2C(=O)COc3ccc(S(=O)(=O)N4CCC(C)CC4)cc32)c1C | -5.2% | · | · | · | ·
CCN(CC)c1ccc(NC(=O)Nc2ccc(C(C)=O)cc2)cc1 | 0.5% | 1.2% | 1.0% | 9.8% | 4.2%
Cc1ccccc1-c1nnc(SCC(=O)Nc2ccc3c(c2)OCCO3)n1N | -6.0% | 2.5% | 0.4% | -4.7% | -2.6%
CCOc1ccccc1OCCCC(=O)Nc1nc2ccccc2[nH]1 | -1.3% | 6.4% | 8.3% | -4.1% | 5.4%
Cc1ccc2c(CN3CC(C)CC(C)C3)cc(=O)oc2c1 (stereo not drawn) | 0.8% | 2.5% | 1.1% | · | 4.1%
COC(=O)c1cc2sc(Cl)cc2n1Cc1c(C)cc(C)cc1C | -2.5% | · | · | 12.1% | ·
COc1ccc(/C=C/C(=O)NC(=S)NNC(=O)c2cnccn2)cc1 | 16.9µM* | ? | -15.4% | · | -23.8%
Cc1noc(NS(=O)(=O)c2ccc(N/C=C\C(=O)c3ccc(Br)cc3)cc2)c1C | 26.9µM* | 0.8% | 3.0% | · | -9.9%
O=C(CSc1nnc(NC(=O)c2ccco2)s1)NC1CCCC1 | -14.8% | 1.0% | -2.4% | 15.6% | 1.2%
CCC(=O)N1CCc2cc(Br)cc(S(=O)(=O)CCC(=O)N3CCN(c4cccc(C(F)(F)F)c4)CC3)c21 | -11.2% | · | · | 11.8% | ·
Cc1cccc(-n2cc(CN3CCN(c4ccccn4)CC3)c(-c3cccc(F)c3)n2)c1 | ? | -4.1% | -0.9% | · | -4.3%
CNC(=O)[C@H]1O[C@@H](n2cnc3c(N)ncnc32)[C@H](O)[C@H]1O | · | · | · | 4.9% | ·
SMILES | FLuc modulator | ELG1 genotoxic | NPC1 prom act | SMN2 splice enh | Rab9 promoter act
Cc1ccc2c(c1)C(c1ccccc1)N(C(=O)COc1ccc(Cl)cc1Cl)CC(=O)N2 (stereo not drawn) | 3.0% | · | · | -2.0% | ·
Cn1nnc2c(NCc3ccco3)nccc21 | 2.3% | 1.7% | -1.8% | -6.5% | 0.9%
O=C(O)c1cc(-c2ccc(/C=C3\NC(=O)N(c4ccccc4)C3=O)o2)ccc1Cl | ? | 4.0% | 20.1% | · | 27.7%
NNC(=O)c1cc(-c2ccccc2)sc1N | ? | -0.2% | 2.2% | · | 29.0%
COc1ccc(N/C=C/C(=O)c2sc(-c3ccccc3)nc2C)cc1 | 6.75µM* | -5.7% | -2.2% | -13.5% | -2.3%
COc1ccc(C2(C)NC(=O)N(CC(=O)Nc3ccc4ccccc4c3)C2=O)cc1OC (stereo not drawn) | 2.3% | -6.8% | -1.2% | · | -0.6%
O=C(Nc1nnc(Cc2ccccc2)s1)c1cccs1 | ? | ? | ? | 12.1% | 1.78µM*
COc1ccc(-c2csc3nc(-c4cccnc4)nc(N4CCC(C(N)=O)CC4)c23)cc1OC | 1.6% | -2.4% | -0.8% | 14.1µM* | -2.7%
C/C(=C\C(=O)Nc1cc(C)on1)c1ccccc1 | 12µM* | 14.2% | 28.7% | ? | 26.6%
COc1ccc(N=C2NC(=O)/C(=C/c3ccc(O)c(OC)c3)S2)cc1 | ? | 12.2% | -4.9% | -13.8% | -2.0%
COc1ccc(N2CC(NC(=O)c3cccs3)CC2=O)cc1OC (stereo not drawn) | 1.0% | · | · | · | ·
CC(=O)c1sc(Nc2cccc(C)c2)nc1C | 21.3µM* | ? | 20.0% | ? | ?
CCc1c(C)nc2nncn2c1NCc1ccccc1 | -2.7% | · | · | -35.4% | ·
CC(=O)c1ccc(OCc2cc(C(=O)NC(C)CCn3cccn3)no2)cc1 (stereo not drawn) | 15.1µM* | 18.3µM* | 2.82µM* | · | 3.98µM*
Cc1ccc(NC(=O)C(=O)NC2CCCCC2)cc1 | ? | ? | 1.58µM* | 5.01µM* | 1.12µM*
Cc1cccc(Cn2c(=O)n(Cc3ccc4c(c3)OCO4)c(=O)c3oc4ccccc4c32)c1 | -2.7% | · | · | · | ·
COc1ccc(NC(=O)c2cccc(S(=O)(=O)Nc3ccc(Br)cc3)c2)cn1 | 1.4% | -3.9% | 0.0% | -51.6% | -12.1%
CC1CCN(c2ccc(NC(=S)NC(=O)c3ccco3)cc2)CC1 | 12µM* | 1.5% | 14.0% | -42.8% | ?
COc1ccc(/C=C/c2nc(C#N)c(NCCc3ccccc3)o2)cc1OC | -10.4% | · | · | -1.4% | ·
Cc1ccc(C)c(CSC2=NC(C)(C)Nc3ccccc32)c1 | -11.5% | · | · | · | ·
COc1cccc(-c2nnc(-c3ccc(C(F)(F)F)cc3)o2)c1OC | 7.57µM* | ? | 26.3% | 17.8µM* | ?
c1cc(-c2cccs2)nc(-c2cccs2)c1 | 15.1µM* | 10.5% | 7.7% | 20.4% | 4.3%
Cc1cc(C(=O)CSc2nnnn2C)c(C)n1-c1ccc2c(c1)OCCO2 | 23.9µM* | 10µM* | 3.16µM* | ? | 2.51µM*
COc1ccccc1OCc1nc2ccccc2[nH]1 | 10.7µM* | ? | 2.51µM* | 11.2µM* | 2µM*
Cc1nn(-c2ccccc2)c(C)c1/C=N/NC(=O)c1cc(-c2cccc3ccccc23)n[nH]1 | 10.7µM* | -8.4% | -1.7% | 3.8% | -1.1%
SMILES | FLuc modulator | ELG1 genotoxic | NPC1 prom act | SMN2 splice enh | Rab9 promoter act
O=c1nc2c(-c3ccccc3F)n[nH]n2c2ccccc12 | 13.5µM* | ? | ? | 22.4µM* | 3.98µM*
Cc1cccc(CNc2cc(-c3ccc(N(C)C)cc3)ncn2)c1 | · | · | · | -11.5% | ·
CC(=C\c1ccccc1)/C=C1/SC(=S)N(CCCC(=O)O)C1=O | 26.9µM* | -0.8% | -15.2% | · | -20.3%
CCOc1ccc(-c2nc(C)c(C(C)=O)n2O)cc1 | 6.75µM* | ? | 28.4% | 12.6µM* | ?
Cc1ccc(CNC(=O)CSCc2nc(-c3ccc(Cl)cc3)oc2C)cc1 | -19.3% | · | · | -9.3% | ·
Cc1ccc2[nH]c3c(Cl)ncnc3c2c1 | -14.5% | -0.1% | -5.8% | · | -2.7%
CCCCCC(=O)Nc1nc2ccccc2[nH]1 | 13.5µM* | ? | ? | 14.1µM* | ?
